The source made the active and inactive calls. The calls were made as follows: active = hit-call score of the fitted dose curve at least 0.9, where 1 is the maximum; inactive = score below 0.9.

The test concerns the target human Protein Kinase D2 (PKD2), PRKD2 (gene 25865) (UniProt Q9BZL6). Kind of test: NVS_ENZ_hPKD2: NovaScreen (NVS) Enzymatic Assay for human Protein Kinase D2 (PKD2). On the procedure: NVS_ENZ_hPKD2 is a biochemical, single-readout assay that uses extracted gene-proteins in a cell-free assay. Measurements were taken 1 hour after chemical dosing in a 384-well plate.NVS_ENZ_hPKD2 is one of one assay component(s) measured or calculated from the NVS_ENZ_hPKD2 assay. It is designed to make measurements of enzyme activity, a form of enzyme reporter, as detected with fluorescence intensity signals by Fluorescence and electrophoretic mobility shift technology.Data from the assay component NVS_ENZ_hPKD2 was analyzed into 1 assay endpoint. This assay endpoint, NVS_ENZ_hPKD2, was analyzed in the positive analysis fitting direction relative to DMSO as the negative control and baseline of activity. Using a type of enzyme reporter, loss-of-signal activity can be used to understand changes in the enzymatic activity as they relate to the gene PRKD2. Furthermore, this assay endpoint can be referred to as a primary readout, because this assay has produced multiple assay endpoints where this one serves a enzymatic activity function. To generalize the intended target to other relatable targets, this assay endpoint is annotated to the kinase intended target family, where the subfamily is serine/threonine kinase. […]

human Protein Kinase D2 (PKD2), PRKD2 (gene 25865), sequence (Q9BZL6 whole entry, looked up): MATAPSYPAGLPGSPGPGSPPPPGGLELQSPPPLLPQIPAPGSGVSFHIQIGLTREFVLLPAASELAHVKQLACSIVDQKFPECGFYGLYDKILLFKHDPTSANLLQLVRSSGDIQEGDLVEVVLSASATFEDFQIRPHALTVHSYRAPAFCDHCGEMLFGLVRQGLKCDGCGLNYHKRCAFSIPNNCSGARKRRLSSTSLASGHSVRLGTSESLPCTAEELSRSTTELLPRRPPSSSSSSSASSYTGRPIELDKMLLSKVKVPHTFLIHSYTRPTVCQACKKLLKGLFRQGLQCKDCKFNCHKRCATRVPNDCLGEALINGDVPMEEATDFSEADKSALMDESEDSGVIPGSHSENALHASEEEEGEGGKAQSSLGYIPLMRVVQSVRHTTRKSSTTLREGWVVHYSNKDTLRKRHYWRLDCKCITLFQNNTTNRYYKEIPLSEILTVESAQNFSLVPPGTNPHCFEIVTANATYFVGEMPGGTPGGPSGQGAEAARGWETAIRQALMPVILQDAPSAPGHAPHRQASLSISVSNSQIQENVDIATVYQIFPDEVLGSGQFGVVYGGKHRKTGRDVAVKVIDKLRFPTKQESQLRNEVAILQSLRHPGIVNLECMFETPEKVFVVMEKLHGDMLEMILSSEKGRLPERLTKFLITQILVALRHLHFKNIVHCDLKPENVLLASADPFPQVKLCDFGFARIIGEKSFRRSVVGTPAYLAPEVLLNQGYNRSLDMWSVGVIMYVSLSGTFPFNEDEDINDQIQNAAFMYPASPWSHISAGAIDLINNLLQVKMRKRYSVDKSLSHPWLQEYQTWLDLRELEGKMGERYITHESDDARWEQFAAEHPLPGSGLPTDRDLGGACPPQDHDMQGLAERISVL

As for `N#CSCSc1nc2ccccc2s1`, the call was inactive. In the case of `Oc1ccc(C(c2ccc(O)cc2)C(Cl)(Cl)Cl)cc1` it was “inactive”.

The record behind these values is PubChem BioAssay AID2283197 (EPA ToxCast).
